The panel holds about 83,000 compounds, 20% with a hit somewhere; the sample as a whole holds those more often.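 Cell lines were cultured in 96-well plates, exposed to a single compound concentration, and assessed for percent growth 48 hours later.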 Unmarked numbers belong to inactive results. Calls of active or inactive are those of the source. The calls were made as follows: active = growth percent below 10; inactive = the rest.
system: HL-60(TB) leukemia; assay: NCI-60 one-dose screen, 48 h (100 = growth as untreated, 0 = no growth, -100 = all killed); conditions: 10 µM unless noted

| SMILES | growth |
| --- | --- |
| COc1cccc(-c2nc3sccn3c2-c2ccnc(NCCCNS(=O)(=O)c3ccc(Cl)cc3)c2)c1 | 27.4% |
| COc1ccc(C2C(c3ccccc3)C(=O)N2c2cc(OC)c(OC)c(OC)c2)cc1I (stereo not given) | -31.6% (active) |
| CCCCN(CCCC)CCCCCCCCC(O)c1cc2ccccc2c2ccccc12 (stereo not given) | 28.5% |
| COc1ccc(C2CC(c3ccc(Nc4ccnc5cc(Cl)ccc45)cc3)=NN2C=O)cc1 (stereo not given) | -42.6% (active) |
| CC(C)=CCc1ccc(O)c(=O)cc1C(C)C | -1.27% (active) |
| Clc1ccc2sc(-c3ccccc3)nc2c1 | 86.2% |
| COc1cc(F)c(F)c(Nc2ccc(I)cc2F)c1NS(=O)(=O)C1(C[C@H](O)CO)CC1 | 23.9% |
| CCCCCCCC(=O)SCC/C=C/[C@@H]1CC(=O)NCc2cc(ccn2)C2=N[C@@](C)(CS2)C(=O)N[C@@H](C(C)C)C(=O)O1 | 22.6% |
| c1c2c(cc3c1OCO3)Cc1cc3c(cc1Cc1cc4c(cc1C2)OCO4)OCO3 | 116% |
| Nc1c(C(=O)Nc2cccc3cnccc23)sc2nc3c(cc12)CN(Cc1ccccc1)CC3 | 101% |
| CC(=O)CCS(=O)c1ccccc1 (stereo not given) | 97.4% |
| NCCNc1nc(Nc2ccc(-c3nc4ccccc4[nH]3)cc2)c2cn[nH]c2n1 | 91.9% |
| CCCCCN(CCCCC)CCCNc1c2c(nc3ccc(Cl)cc13)CCCC2 | 48.8% |
| O=P(O)(c1ccccc1)c1ccccc1I | 117% |
| Nc1ccc2[nH]c(-c3ccccc3)cc(=O)c2c1 | 88.2% |

Reference: PubChem BioAssay (NCI)
